Reference: PubChem BioAssay (Tox21)
Values joined by “and” are separate entries in the source; they are usually repeats but may differ in a detail not shown here. Equal entries are not always repeated. Inconclusive results are not listed. A call without a number means that no potency is given here. Active and inactive are the calls of the source. Unless noted, calls follow the shape of the dose curve; as a rule, active = well fitted curve in the direction sought with a large enough effect in the repeat runs; inconclusive = weak or mixed curves; inactive = no such curve, though single readings can be large; an effect the other way counts as inactive or inconclusive.

Columns and labels:
[1] = qHTS assay to identify small molecule antagonists of the thyroid receptor (TR) signaling pathway - cell viability counter screen (AID 743064); also: nearly all actives have a fitted effect of over 50% in size; also: potency is read from the fitted curve at half-maximal effect
Procedure, shortened: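 GH3.TRE-Luc rat pituitary cells carrying a TRE-luciferase reporter were treated with compound plus 1 nM T3 (final) for 23.5 h at 37 °C. Viability was then read in the same wells by CellTiter-Fluor fluorescence after a further 30 min.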

[2] = target: Estrogen receptor (Homo sapiens) (UniProt P03372); test: qHTS assay to identify small molecule antagonists of the estrogen receptor alpha (ER-alpha) signaling pathway (AID 743069; active = well fitted curve in the direction sought with a large enough effect in the signal ratio in the repeat runs, not every such curve was filed as active; the % refers to the signal ratio)
Procedure, shortened: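 HEK293 ER-alpha-UAS-bla GripTite cells, held overnight in 2% charcoal-stripped FBS, 5,000 cells/well, preincubated 4 h, then compound plus 17beta-estradiol for 18 h at 37C. Beta-lactamase read by LiveBLAzer B/G FRET substrate, 2 h at room temperature.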

[3] = target: Estrogen receptor (Homo sapiens) (UniProt P03372); test: qHTS assay to identify small molecule agonists of the estrogen receptor alpha (ER-alpha) signaling pathway (AID 743075; calls by dose curve; also: potency is read from the fitted curve at half-maximal effect)
[4] = target: Estrogen receptor (Homo sapiens) (UniProt P03372); test: qHTS assay to identify small molecule agonists of the estrogen receptor alpha (ER-alpha) signaling pathway using the BG1 cell line (AID 743079); conditions: BG1Luc4E2 cells, ERE-luciferase agonist, 22 h; activation: at 70.3 µM (top of the series); also: nearly all actives have a fitted effect of over 20% in size; also: potency is read from the fitted curve at half-maximal effect
[5] = qHTS assay to identify small molecule antagonists of the estrogen receptor alpha (ER-alpha) signaling pathway using the BG1 cell line - cell viability counter screen (AID 743081);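 also: compound given together with 17beta-estradiol as the ER stimulus; nearly all actives have a fitted effect of over 45% in size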; also: potency is read from the fitted curve at half-maximal effect
Aromatase (Homo sapiens) = Aromatase (Homo sapiens) (UniProt P11511); test: qHTS assay to identify aromatase inhibitors (AID 743083); also: nearly all actives have a fitted effect of over 55% in size; also: potency is read from the fitted curve at half-maximal effect
[6] = qHTS assay to identify small molecule antagonists of the thyroid receptor (TR) signaling pathway (AID 743065); also: nearly all actives have a fitted effect of over 55% in size; also: potency is read from the fitted curve at half-maximal effect
Procedure, shortened: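 GH3.TRE-Luc rat pituitary cells (two TREs driving luciferase) were dosed with compound, then stimulated with 1 nM T3 (final) for 23.5 h at 37 C. ONE-Glo luminescence was the read-out, with CellTiter-Fluor fluorescence as the cytotoxicity counter-screen.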

[7] = tested on: thyroid hormone receptor (rat, GH3 cells); test: qHTS assay to identify small molecule agonists of the thyroid receptor (TR) signaling pathway (AID 743066; calls by dose curve)
[8] = qHTS assay to identify small molecule antagonists of the estrogen receptor alpha (ER-alpha) signaling pathway - cell viability counter screen (AID 743074; calls by dose curve;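 also: HEK293 cells carrying ER-alpha-UAS-bla reporter stimulated with 17beta-estradiol; nearly all actives have a fitted effect of over 45% in size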; also: potency is read from the fitted curve at half-maximal effect)
[9] = qHTS assay to identify small molecule antagonists of the estrogen receptor alpha (ER-alpha) signaling pathway using the BG1 cell line (AID 743080; calls by dose curve;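 also: BG1 cells stimulated with 17beta-estradiol alongside compound; nearly all actives have a fitted effect of over 25% in size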; also: potency is read from the fitted curve at half-maximal effect)
Procedure, shortened: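 Seeding, 24 h rest, compound transfer from DMSO, 17beta-estradiol addition, 21.5 h incubation, CellTiter-Fluor (30 min, 37 C), then ONE-Glo (30 min, room temperature): this sequence was run on BG1-Luc-4E2 reporter cells.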

Chain of Estrogen receptor (Homo sapiens) (P03372 whole entry, looked up): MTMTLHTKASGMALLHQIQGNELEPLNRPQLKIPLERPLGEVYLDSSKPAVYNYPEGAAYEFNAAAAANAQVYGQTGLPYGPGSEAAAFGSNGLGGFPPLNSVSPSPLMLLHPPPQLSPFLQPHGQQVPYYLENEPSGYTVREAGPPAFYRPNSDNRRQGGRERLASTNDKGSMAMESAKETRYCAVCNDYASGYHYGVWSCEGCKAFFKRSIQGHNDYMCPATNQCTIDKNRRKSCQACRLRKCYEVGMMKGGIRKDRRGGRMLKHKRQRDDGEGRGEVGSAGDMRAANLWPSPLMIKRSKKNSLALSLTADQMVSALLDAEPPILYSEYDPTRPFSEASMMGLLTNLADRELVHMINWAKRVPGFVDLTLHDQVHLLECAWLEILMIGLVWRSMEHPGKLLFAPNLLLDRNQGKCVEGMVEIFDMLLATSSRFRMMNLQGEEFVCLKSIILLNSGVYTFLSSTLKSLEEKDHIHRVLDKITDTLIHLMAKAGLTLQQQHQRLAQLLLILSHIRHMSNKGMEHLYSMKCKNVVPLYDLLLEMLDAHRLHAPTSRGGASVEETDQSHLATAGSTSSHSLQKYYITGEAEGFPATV
Chain of Aromatase (Homo sapiens) (P11511 whole entry, looked up): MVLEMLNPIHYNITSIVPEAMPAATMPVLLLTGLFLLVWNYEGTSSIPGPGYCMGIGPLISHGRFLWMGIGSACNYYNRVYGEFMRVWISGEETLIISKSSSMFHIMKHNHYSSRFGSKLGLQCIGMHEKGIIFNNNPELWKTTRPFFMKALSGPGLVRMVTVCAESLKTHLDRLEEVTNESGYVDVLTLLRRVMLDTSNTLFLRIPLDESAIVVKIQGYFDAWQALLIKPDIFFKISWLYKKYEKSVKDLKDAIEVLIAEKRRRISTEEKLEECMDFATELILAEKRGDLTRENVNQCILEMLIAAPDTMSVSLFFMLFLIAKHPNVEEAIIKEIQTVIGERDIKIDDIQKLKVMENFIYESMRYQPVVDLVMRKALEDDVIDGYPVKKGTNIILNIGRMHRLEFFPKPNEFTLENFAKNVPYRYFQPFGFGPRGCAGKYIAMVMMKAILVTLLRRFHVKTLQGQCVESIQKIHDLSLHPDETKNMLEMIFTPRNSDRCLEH

SMILES | Potency [1] | Potency [2] | Potency [3] | Potency [4] | Potency [5] | Potency (Aromatase (Homo sapiens)) | Potency [6] | outcome [7] | Potency [8] | Potency [9]
O=C(/C=C/c1ccccc1)OCCCc1ccccc1 | inactive | inactive | inactive | 27.3 µM (active) | inactive | inactive |  |  |  | 
CCOC(=O)OCC |  | inactive | inactive | inactive | inactive | inactive | inactive | inactive | inactive | inactive
O=C(CS)OCCOC(=O)CS | inactive |  |  |  | inactive | inactive |  | inactive | inactive | 
Cc1ccc(S)cc1 | inactive |  | inactive | inactive | inactive | inactive |  |  |  | inactive
CC(=O)Nc1ccc(N)cc1 |  | inactive | inactive | inactive | inactive | inactive | inactive | inactive | inactive | inactive
CCCCCCCCCCCC(=O)[O][Sn]([CH2]CCC)([CH2]CCC)[O]C(=O)CCCCCCCCCCC | inactive |  |  |  |  | inactive |  | inactive | inactive | 
CCCOc1ccc(S(=O)(=O)N2CCN(CC)CC2)cc1-c1nc2c(CC)n(Cc3ccccn3)nc2c(=O)[nH]1 | inactive | inactive | inactive | inactive | inactive | inactive |  | inactive | inactive | inactive
Nc1ccc(C(=O)OCCCOC(=O)c2ccc(N)cc2)cc1 | inactive |  | inactive |  | inactive | 30.6 µM (active) |  | inactive | inactive | inactive
Cc1cc(O)c2c(O)c3c(O)cccc3cc2c1 | inactive |  |  |  | inactive | inactive |  | inactive | inactive | 
CCCCC/C(=C\c1ccccc1)CO | 48 µM (active) |  |  |  | inactive | 30.3 µM (active) |  | inactive | inactive | 
CC(C)(C)CC(C)(C)c1ccc(OCCO)cc1 | 11.9 µM (active) and 60.8 µM (active) |  | inactive |  | 24.2 µM (active) | 26.6 µM (active) and 43 µM (active) |  |  | inactive | 
CC1(C)C2=CCCC(C)(C)[C@]23CC[C@H]1C3 | inactive |  |  |  | inactive |  |  | inactive | inactive | 
c1cc[c]([Bi]([c]2ccccc2)[c]2ccccc2)cc1 |  | inactive | inactive | 21.7 µM (active) | inactive | inactive | 54.5 µM (active) | inactive | inactive | inactive
C[C@@H]1C[C@H]2[C@@H]3CCC4=CC(=O)C=C[C@]4(C)[C@@]3(F)[C@@H](O)C[C@]2(C)[C@H]1C(=O)CO | inactive |  |  |  | inactive | inactive |  | inactive | inactive | 
CCCc1c(OCCCOc2ccc(OCC(=O)O)cc2)ccc(C(C)=O)c1O | inactive |  | inactive | inactive | inactive |  |  | inactive | inactive | inactive
Cc1cc(S(=O)(=O)O)ccc1N=Nc1c(O)ccc2ccccc12 | 17.2 µM (active) |  |  |  | 30.6 µM (active) | inactive |  | inactive | inactive | 

SMILES | Potency [1] | Potency [2] | Potency [3] | Potency [4] | Potency [5] | Potency (Aromatase (Homo sapiens)) | Potency [6] | outcome [7] | Potency [8] | Potency [9]
COc1ccccc1N=Nc1c(S(=O)(=O)O)cc2cc(S(=O)(=O)O)cc(NC(C)=O)c2c1O | 32.3 µM (active) |  |  |  | 28.8 µM (active) |  |  | inactive | inactive | 
CCCC1C(CC)=CC(CC)=CN1c1ccccc1 (configuration not stated) | inactive |  |  |  |  | inactive |  | inactive | inactive | 
C[C@]12CCC(=O)C=C1C=C[C@@H]1[C@@H]2CC[C@@]2(C)[C@H]1CC[C@@]21CCC(=O)O1 | inactive | inactive | inactive |  | inactive |  |  | inactive | inactive | 
COc1ccc(C(=O)c2cccc(O)c2)c(OC)c1 | inactive | inactive | 24.5 µM [activator] (active) | 6.84 µM (active) | inactive | inactive |  | inactive | inactive | 68.5 µM (active)
O=c1[nH]c2ccc(S(=O)CCN3CCC(Cc4ccc(F)cc4)CC3)cc2o1 (configuration not stated) | inactive | inactive | inactive | 12.2 µM (active) |  | inactive |  | inactive | inactive | 
C(=C\c1ccccc1)/CN1CCN(C(c2ccccc2)c2ccccc2)CC1 | 12.7 µM (active) |  |  |  | inactive | inactive |  |  | inactive | 
O=C(OCCOCCO)c1ccccc1Nc1cccc(C(F)(F)F)c1 |  | inactive | inactive | inactive | inactive | inactive | inactive | inactive | inactive | inactive
O=C(Nc1ccccc1)Nc1ccccc1 | inactive | inactive | inactive | 19.4 µM (active) | inactive | inactive |  | inactive | inactive | 
CCCCCCCCCCCC[N+](C)(C)CCCS(=O)(=O)[O-] |  | inactive | inactive | inactive | inactive | inactive | 24.6 µM (active) | inactive | 49.6 µM (active) | inactive
c1ccc(COCc2ccccc2)cc1 |  | inactive | inactive | inactive | inactive | inactive | inactive | inactive | inactive | inactive
CC(=O)[C@H]1CC[C@H]2[C@@H]3C=CC4=CC(=O)CC[C@@]4(C)[C@@H]3CC[C@]12C | inactive |  | inactive | inactive | inactive | inactive |  | inactive | inactive | inactive
NC(=O)Nc1ccc(Cl)c(Cl)c1 | inactive |  |  |  | inactive | inactive |  | inactive | inactive | 
C/C=C/C=C/CCCCCCCO |  | inactive | inactive | inactive | inactive | inactive | 61.1 µM (active) | inactive | inactive | inactive
C=CC(C)=CCC=C(C)C | inactive |  |  |  | inactive | inactive |  | inactive | inactive | 
OC(CCCN1CCCCC1)(c1ccccc1)c1ccccc1 |  | inactive | inactive | inactive |  | inactive |  | inactive |  | inactive
